Test results: PubChem BioAssay
Active and inactive are the calls of the source.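 How the source made its calls, unless noted: active means fluorescence slope higher than the sample average by over 3 SD (cut at about -0.22 in these data, passing the limit was not always enough); inactive means the rest.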

Assays:
[1] = inhibitors of TNFa-induced NFkB p65 translocation, primary screen, imaging, HUVEC, MLSMR starter and 10KST1 sets (AID 438;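 active means inhibition above 20% together with a positive visual image hit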;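 further: compound added about 3h40 before a 20 min TNFalpha stimulation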;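 on inhibition: signal is the nuclear over cytoplasmic p65 intensity ratio per well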); settings: HUVEC TNFa-induced p65 nuclear translocation; cell count: measured here: nuclei count (cytotoxicity indicator), at 2.08 µM; inhibition: at 2 µM, stronger effect = higher value, 0% TNFa-plus-vehicle, 100% no-TNFa wells
[2] = inhibitors of mutant huntingtin aggregation, primary screen, imaging, exon1htt(103Q)mCFP cells, high-content imaging (AID 483;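 active means visual image review flags a hit and inhibition of aggregation exceeds 20%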;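 further: compound exposure lasted 3 days before fixation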;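 on nuclei count: percent of the per-plate median nuclei count of sample wells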); settings: exon1htt(103Q)mCFP cell line, aggregate imaging, at 2 µM; inhibition of aggregation: stronger effect = higher value; nuclei count: measured here: cell count, toxicity
[3] = inhibitors of E-selectin induction by TNFa, primary screen, imaging, HUVEC, immunofluorescence, MLSMR starter and 10KST1 sets (AID 487;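 active means visually confirmed hit in the image check and inhibition above 20%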;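 on inhibition: signal is fraction of cell area covered by stained E-selectin grains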;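 on nuclei count: 100% = median nuclei count of all wells on the same plate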); settings: HUVEC TNFalpha-induced E-selectin immunofluorescence imaging, at 2 µM; inhibition: stronger effect = higher value; nuclei count: measured here: cell number, toxicity
[4] = biological target: Voltage-gated potassium channel subunit beta-2 (Rattus norvegicus) (UniProt P62483); experiment: KvBeta enzyme negative modulators, primary screen, biochemical, NADPH fluorescence (AID 622); settings: recombinant KvBeta, 4-cyanobenzaldehyde reduction, at 10 µM, stronger effect = higher value;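 further: slope of raw intensity against log time taken from 70 to 1610 s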
Sequence of Voltage-gated potassium channel subunit beta-2 (Rattus norvegicus) (P62483 whole entry, looked up): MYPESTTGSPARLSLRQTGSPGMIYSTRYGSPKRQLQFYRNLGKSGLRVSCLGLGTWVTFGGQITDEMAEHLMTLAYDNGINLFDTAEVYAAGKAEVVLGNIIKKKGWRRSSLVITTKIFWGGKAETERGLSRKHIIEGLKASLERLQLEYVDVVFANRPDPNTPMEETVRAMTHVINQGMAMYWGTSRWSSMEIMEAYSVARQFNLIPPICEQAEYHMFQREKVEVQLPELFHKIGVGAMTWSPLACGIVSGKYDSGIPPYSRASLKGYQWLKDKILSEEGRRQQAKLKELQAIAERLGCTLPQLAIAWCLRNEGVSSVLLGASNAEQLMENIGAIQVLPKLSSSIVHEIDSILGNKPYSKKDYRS

[5] = biological target: Voltage-gated potassium channel subunit beta-2 (Rattus norvegicus) (UniProt P62483); experiment: KvBeta positive modulators, primary screen, biochemical, NADPH fluorescence (AID 623;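 active means NADPH fluorescence slope more negative than the mean of all samples by about 3 SD, 99.7% confidence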;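 further: fluorescence intensity change per second fitted from 20 to 320 s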); settings: Recombinant KvBeta, NADPH fluorescence decrease slope, 10 min; at 10 µM; stronger effect = lower value
[6] = biological target: Alpha-2C adrenergic receptor (Homo sapiens) (UniProt P18825); experiment: modulators of alpha2C/GIRK thallium flux, primary screen, cell-based, HEK293 alpha2C/GIRK1/2 (AID 624;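 active means fluorescence slope after compound addition differing from the mean of all screened samples at 99.7% confidence, in either direction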;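 further: slope of fluorescence ratio to pre-addition baseline per second over 15 to 24 s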); settings: thallium flux BTC fluorescence, at 10 µM, actives lie on both sides
Sequence of Alpha-2C adrenergic receptor (Homo sapiens) (P18825 whole entry, looked up): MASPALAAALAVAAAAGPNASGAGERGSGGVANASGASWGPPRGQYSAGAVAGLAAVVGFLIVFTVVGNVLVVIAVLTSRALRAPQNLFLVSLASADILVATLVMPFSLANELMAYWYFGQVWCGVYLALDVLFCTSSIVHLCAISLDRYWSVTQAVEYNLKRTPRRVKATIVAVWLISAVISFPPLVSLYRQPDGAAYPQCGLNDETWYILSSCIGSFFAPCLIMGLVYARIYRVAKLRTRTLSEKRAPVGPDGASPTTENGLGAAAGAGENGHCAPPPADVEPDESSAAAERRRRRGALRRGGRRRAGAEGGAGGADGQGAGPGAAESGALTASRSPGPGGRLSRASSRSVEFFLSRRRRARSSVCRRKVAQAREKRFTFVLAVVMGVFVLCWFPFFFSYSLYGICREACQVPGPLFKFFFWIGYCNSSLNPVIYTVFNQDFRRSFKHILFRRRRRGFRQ

[7] = inhibitors of Sendai virus-induced IRF3 signaling, primary screen, TLR/RLR signaling modifier project, cell-based, Sendai virus stimulus, luciferase, 10K MLSCN set (AID 602276;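 active means inhibition at or above 50% at 10 µM; inactive means inhibition below 50%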;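 further: firefly luciferase from ISG56 promoter only with Renilla not read in this screen; 0% = Sendai virus plus DMSO and 100% = medium plus DMSO without virus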); settings: HEK293 RL24 IRF3 luciferase reporter, at 10 µM, stronger effect = higher value
[8] = inhibitors of poly I:C-induced TLR3 signaling, primary screen, cell-based, poly I:C stimulus, luciferase, 10K MLSCN set (AID 602277;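 active means inhibition of the reporter signal at or above 50%; inactive means inhibition below 50%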); settings: HEK293-TLR3 RL24 IRF3 luciferase reporter, at 10 µM, stronger effect = higher value

SMILES | cell count [1] | inhibition [1] | inhibition of aggregation [2] | nuclei count [2] | inhibition [3] | nuclei count [3] | fluorescence slope [4] | NADPH fluorescence slope [5] | slope [6] | inhibition [7] | inhibition [8]
CCOC(=O)c1ccc(NC(=O)CCc2c(C)nc3ncnn3c2C)cc1 | 402 | 1.9% (inactive) | -19.7% (inactive) | 107% | -138% (inactive) | 116% | -0.508 (inactive) | 6.6e-06 (inactive) | 0.00565 (inactive) | -2.81% (inactive) | 7.84% (inactive)
Cc1nnc(SCCn2c(Br)nc3c2c(=O)n(C)c(=O)n3C)s1 | 410 | 3.8% (inactive) | 2% (inactive) | 101% | -12% (inactive) | 109% | -0.374 (inactive) | -1.8e-05 (inactive) | 0.00518 (inactive) | -7.02% (inactive) | -0.072% (inactive)
CC(=O)NC(CCS(C)(=O)=O)C(=O)Nc1cccc2ccccc12 (stereo not drawn) | 667 | 3.9% (inactive) | 18.3% (inactive) | 100% | -7.5% (inactive) | 108% | -0.564 (inactive) | -3.4e-05 (inactive) | 0.006 (inactive) | 1.24% (inactive) | 31.9% (inactive)
O=C(NCc1ccco1)c1ccc2c(=O)n(CC3CCCO3)c(=S)[nH]c2c1 (stereo not drawn) | 318 | -2.6% (inactive) | -6.3% (inactive) | 120% | -7.4% (inactive) | 101% | -0.501 (inactive) | -2.2e-05 (inactive) | 0.00599 (inactive) | 9.53% (inactive) | 15.2% (inactive)
COc1ccc(NC(=O)C(C)NS(=O)(=O)c2ccc(NC(C)=O)cc2)cc1Cl (stereo not drawn) | 788 | 2.8% (inactive) | -14.8% (inactive) | 105% | 6.9% (inactive) | 113% | -0.34 (inactive) | 2.4e-05 (inactive) | 0.00739 (inactive) | 12.1% (inactive) | 7.34% (inactive)
Cc1ccc(C(C(=O)NC2CCCCC2)N(C(=O)c2csnn2)C2CCCC2)o1 (stereo not drawn) | 514 | -8.3% (inactive) | -9.5% (inactive) | 103% | -68.9% (inactive) | 112% | -0.547 (inactive) | 1.5e-05 (inactive) | 0.00533 (inactive) | 14.4% (inactive) | 47.6% (inactive)
COc1ccccc1-c1nc2n(n1)C(c1ccc(Cl)cc1)C(C(N)=O)=C(C)N2 (stereo not drawn) | 313 | 1.8% (inactive) | 4.3% (inactive) | 101% | -37.7% (inactive) | 84.9% | -0.464 (inactive) | 1.5e-05 (inactive) | 0.00608 (inactive) | 11.9% (inactive) | 36.9% (inactive)
CCOc1ncccc1C(=O)OCC(=O)N1CC(=O)Nc2ccccc21 | 371 | 2.2% (inactive) | -21.8% (inactive) | 102% | -9.8% (inactive) | 111% | -0.486 (inactive) | 3.8e-06 (inactive) | 0.00558 (inactive) | 7.28% (inactive) | 22.7% (inactive)
Cc1nc2ncnn2c(Nc2ccc3c(c2)OCCO3)c1C | 233 | -9.3% (inactive) | 1.4% (inactive) | 87.4% | -57.1% (inactive) | 97.7% | -0.614 (inactive) | -4.3e-05 (inactive) | 0.00442 (inactive) | 9.15% (inactive) | -0.101% (inactive)
COc1ccccc1OCCOc1ccccc1/C=N/n1cnnc1 | 375 | -3.8% (inactive) | -14.3% (inactive) | 94.1% | -66.6% (inactive) | 103% | -0.402 (inactive) | -2.8e-05 (inactive) | 0.00507 (inactive) | -3.21% (inactive) | -1.03% (inactive)
COc1ccc(C(=O)Nc2cccc(-c3nc4ncccc4o3)c2C)cc1OC | 729 | -44.9% (inactive) | -4.4% (inactive) | 96.1% | -22.4% (inactive) | 109% | -0.562 (inactive) | 1.4e-05 (inactive) | 0.00564 (inactive) | -16.3% (inactive) | -34.5% (inactive)
O=S(NCc1ccco1)C12CC3CC(CC(C3)C1)C2 (stereo not drawn) | 426 | 12.5% (inactive) | 1.2% (inactive) | 102% | -2.2% (inactive) | 101% | -0.582 (inactive) | -2e-07 (inactive) | 0.00485 (inactive) | -5.22% (inactive) | 0.485% (inactive)
CC(=O)SCCC(=O)Nc1ccccc1 | 646 | -1.4% (inactive) | -12.1% (inactive) | 122% | -61.7% (inactive) | 108% | -0.498 (inactive) | 3.1e-06 (inactive) | 0.00709 (inactive) | 20.3% (inactive) | 28.9% (inactive)
